Source: PubChem BioAssay (National Center for Advancing Translational Sciences (NCATS))
In the library only some 8.7% were active in any assay of this set; here they are far more common.
JMJD2A Tudor: blocks the human JMJD2A Tudor domain. hit rate 4.4% among 390,000. Potency, µM (doses to about 114 µM), for inactives: at the highest dose activity change, negative = inhibition, most hits filed as inhibitors. AlphaScreen JMJD2A-Tudor / H3K4me3 peptide binding; further: on the % scale 0 is the no-effect control and ±100 the full control effect; nearly all actives have a fitted effect of over 50% in size
ALOX12 inh: ALOX12 (human) lipoxygenase inhibition; P18054; AID 1671190; Potency, µM (top dose mostly 108 µM), for the others: top-dose activity change, negative = inhibition, hits mostly inhibitors; purified 12hLO, xylenol orange hydroperoxide absorbance; hit rate 1.1% among 580,000; further: on the % scale 0 is the no-effect control and ±100 the full control effect
Target sequence (P18054 whole entry, looked up): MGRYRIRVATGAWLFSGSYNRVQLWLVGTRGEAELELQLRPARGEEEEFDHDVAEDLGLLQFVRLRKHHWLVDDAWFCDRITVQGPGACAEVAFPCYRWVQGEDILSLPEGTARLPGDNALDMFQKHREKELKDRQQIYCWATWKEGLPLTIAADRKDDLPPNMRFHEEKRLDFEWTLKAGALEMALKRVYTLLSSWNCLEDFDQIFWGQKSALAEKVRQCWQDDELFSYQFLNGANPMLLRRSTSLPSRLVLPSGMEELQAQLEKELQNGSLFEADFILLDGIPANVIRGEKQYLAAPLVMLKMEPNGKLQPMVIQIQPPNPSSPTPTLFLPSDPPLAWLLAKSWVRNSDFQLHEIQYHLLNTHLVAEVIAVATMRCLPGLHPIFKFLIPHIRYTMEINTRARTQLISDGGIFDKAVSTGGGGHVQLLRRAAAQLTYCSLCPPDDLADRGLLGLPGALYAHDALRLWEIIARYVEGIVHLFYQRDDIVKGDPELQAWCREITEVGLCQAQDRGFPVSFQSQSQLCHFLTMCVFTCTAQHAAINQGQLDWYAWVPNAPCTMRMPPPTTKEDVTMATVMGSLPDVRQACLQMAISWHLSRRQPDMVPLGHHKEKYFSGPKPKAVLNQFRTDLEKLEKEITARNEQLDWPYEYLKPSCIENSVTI
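Purified human 12hLO (150 nM final) in 25 mM Hepes, 0.01% Triton X-100, pH 7.0 was preincubated 15 min at room temperature with compound. Then 40 uM arachidonic acid was added, 30 min. Hydroperoxide was read by Fe-XO absorbance ratio 573/405 nm.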
HP1b chromo inh: blocks HP1-beta chromodomain binding to methylated histone tails. AlphaScreen HP1-beta / biotin-H3K9me3 peptide binding. Potency, µM (titrated, usually from 114 µM), for inactives: at the top dose activity change, negative = inhibition, usual class: inhibitors. hit rate 0.56% among 390,000. AID 540317; further: nearly all actives have a fitted effect of over 70% in size
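Compound inhibition of the preformed complex between 50 nM HP1-beta and 50 nM biotinylated H3K9me3 peptide was read by AlphaScreen. Buffer was PBS pH 7.4 with 0.01% Tween-20. Incubations ran 30 min at room temperature, with 10 ug/mL donor/acceptor beads.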
BAZ2B inh: inhibitors of human BAZ2B bromodomain; Q9UIF8; AlphaScreen BAZ2B-H3K14Ac peptide displacement; Potency, µM (series often up to 114 µM), inactives show top-dose activity change, negative = inhibition, most hits filed as inhibitors; hit rate 4.4% among 360,000; AID 504333; further: on the % scale 0 is the no-effect control and ±100 the full control effect; nearly all actives have a fitted effect of over 60% in size
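Complex of BAZ2B and biotin-H3K14Ac (50 nM apiece) forms over 30 min at RT, then faces library compounds up to 110 uM for another 30 min; AlphaScreen beads added, 20 min dark incubation, luminescence read.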
G9a inh: inhibitors of human histone lysine methyltransferase G9a; AID 504332; G9a H3K9 monomethylation, AlphaScreen, 2 h; Q96KQ7; Potency, µM (highest dose often 102 µM), for inactives: at the highest dose activity, negative = inhibition, most hits filed as inhibitors; hit rate 8.8% among 350,000; further: on the % scale 0 is the no-effect control and ±100 the full control effect; nearly all actives have a fitted effect of over 75% in size
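Using a bead-based AlphaScreen, monomethylated H3K9 product from 2 h room-temperature reactions (G9a 20 nM, peptide 500 nM, SAM 20 uM) was detected with 0.5 ug/mL rabbit anti-H3K9me1 antibody.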
Sfp PPTase inh: blocks B. subtilis Sfp PPTase activity; Q9F4F7; Biochemical Sfp PPTase activity, qHTS; Potency, µM, for inactives: largest response in the series, negative = inhibition, hits mostly inhibitors; hit rate 3.5% among 310,000; AID 1490;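 further: the enzyme is Sfp with the accession as filed and its product quenches rhodamine fluorescence; 0% = enzyme reaction without inhibitor and -100% = no enzyme wells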
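Fluorescence-quenching assay: 15 nM Sfp-PPTase preincubated 15 min at room temperature with compound, then 5 uM rhodamine-CoA and 12.5 uM BHQ-2-labelled YbbR peptide added. Fluorescence (ex 525/em 598 nm) read at start and after 30 min; difference gives rate.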
* = called active by the depositor; ? = inconclusive; nt = no result shown; ! = not active in a repeat; [ ] = dose if it differs, or a comment. The call rests on the fitted dose curve; in most records, active means well fitted curve in the direction sought with a large enough effect; inconclusive means small, poorly fitted or top-dose-only effect, or another doubt; inactive means no such curve, though single readings can be large; an effect the other way counts as inactive or inconclusive. Potency means the concentration at half of the fitted maximal effect.

SMILES	JMJD2A Tudor	ALOX12 inh	HP1b chromo inh	BAZ2B inh	G9a inh	Sfp PPTase inh
COCCCn1c(=O)/c(=C\c2ccccc2OC(C)C)s/c1=C(/C#N)C(=O)Nc1ccc(C(=O)O)cc1	?	1%	-15%	50µM*	45µM*	-25%
COC(=O)C1=C(Nc2ccccc2NC(=O)CCCC(=O)O)CSC1	-8%	148%	22%	-1%	nt	79µM*
O=[N+]([O-])c1ccc(N=NNc2ccccc2)cc1	25µM*	nt	?	28µM*	22µM*	-11%
CSCC(=O)NCCc1cccs1	nt	19%	nt	nt	nt	nt
CN1C(=O)S/C(=C/c2cccnc2)C1=O	-2%	-10%	54%	9%	22%[59 µM]	9%
CCC(=O)OC1c2ccccc2C(=O)N1Cc1ccccc1 (stereo not drawn)	-5%	0%	40%	-2%	17%	6%
CC(C)CCNC(=O)c1cnn2c(C(F)(F)F)cc(-c3ccco3)nc12	-22%	?	54%	?	?	50µM*
CN(C)c1ccc(NC(=O)/C=C/c2ccccc2Cl)cc1	-28%	-24%	-20%	-7%	1.1µM*	1%
O=C(O)c1ccc(CSc2nc(-c3ccc(Cl)cc3)cc(C(F)(F)F)n2)cc1	?	3%	29%	?	-29%	50µM*
c1ccc(-c2csc3nc(CN4CCCCC4)nc(Nc4cn[nH]c4)c23)cc1	nt	1%	nt	nt	nt	nt
O=C(Nc1cccc(Cl)c1)C1Sc2nnc(-c3ccccc3)n2NC12CCCCC2 (stereo not drawn)	nt	45%	nt	nt	nt	nt
COc1ccc(-c2ncc3ccccn23)cc1	-30%	8%	14%	-16%	-41%	79µM*
O=C(CSc1ccc(-c2cccnc2)nn1)N1CCCc2ccccc21	nt	-4%	nt	-9%	-6%	7%
CN1CCC/C1=C\C(=O)c1ccccc1	nt	4%	nt	nt	nt	nt
COc1ccc(CCn2c(-c3ccc(Cl)cc3)n[nH]c2=S)cc1OC	-21%	-13%	36%	?	2.2µM*	?
COc1ccc(NC(=O)c2cc(=O)c3cc(C)ccc3o2)c(OC)c1	nt	-29%	nt	nt	nt	nt
O=C(Cc1ccc(OC(F)(F)F)cc1)Nc1cccn2nc(C3CC3)nc12	nt	18%	nt	nt	nt	nt
COCCN1CCn2c(nc3cc(NC(=O)c4cccs4)ccc32)C1	-12%	-4%	16%	-33%	20µM*	-9%
O=C1[C@@H]2C[C@@H](CN2C(=O)c2cccnc2)Oc2ccccc2N1Cc1ccc(OC(F)(F)F)cc1	nt	15%	nt	nt	nt	nt
CN(C)S(=O)(=O)c1ccc(C(=O)Nc2nnc(-c3cccs3)o2)cc1	79µM*	2%	66%	?	11%	10%
Cc1ccc2cc(CN(Cc3ccco3)C(=O)c3cccs3)c(=O)[nH]c2c1	-20%	-28%	7%	-35%	13%[12.7 µM]	25µM*
CCOC(=O)c1[nH]cnc1C(=O)Nc1cccc(OC)c1	?	-1%	29%	?	28µM*!	5%
Cc1cc(N=Nc2ccc(Cl)cc2)cc(CN2CCOCC2)c1O	16µM*	?	40µM*	10µM*	7.9µM*	-2%
O=C(CSc1nnc(CNc2ccc(F)cc2)n1Cc1ccco1)NC1CC1	-8%	0%	43%	-23%	?	56µM*
O=c1cc(-c2ccncc2)oc2c(-c3ccccc3F)nccc12	nt	-2%[176 µM]	nt	nt	nt	nt
SMILES	JMJD2A Tudor	ALOX12 inh	HP1b chromo inh	BAZ2B inh	G9a inh	Sfp PPTase inh
CCCCC(=O)Nc1cccc(NC(=O)c2cccc3c(Br)cccc23)c1	nt	-19%	nt	nt	nt	nt
CN(C)c1ccc(C(CNS(=O)(=O)c2ccc(Br)cc2)N2CCOCC2)cc1 (stereo not drawn)	?	-26%	?	45µM*	?	nt
Cn1c(Cc2ccccc2)nnc1SCC(=O)N1CCCCC1	-12%	0%	27%	4%	1%[59 µM]	7%
COC(=O)C1=C(C)N(c2ccccc2)/C(=C/c2ccco2)C1=O	-7%	7%	18%	-6%	nt	-9%
CCOc1ccccc1NC(=O)NC(CC)c1c(-n2cccc2)sc2c1CCN(C)C2 (stereo not drawn)	-32%	?	6%	-23%	?	nt
CC1=NN(c2ccccc2)C(=O)C1N=Nc1ccc(C)cc1 (stereo not drawn)	nt	nt	nt	?	?	9%
CCOC(=O)C1C(c2cc(OC)c(OC)c(OC)c2)NC(=S)NC1(O)C(F)(F)F (stereo not drawn)	0%	?	-16%	-7%	?	79µM*
CC(OC(=O)Cn1[nH]c(=O)c2ccccc2c1=O)C(=O)Nc1ccccc1[N+](=O)[O-] (stereo not drawn)	-13%	-6%	6%	-6%	-9%[2.33 µM]	nt
O=C(CCn1ccn2nc3c(c2c1=O)CCCC3)NCc1cccs1	nt	38%	nt	nt	nt	nt
CCc1ccc(NC(=O)Cn2c(N3CCCCC3)nc(C)c(C)c2=O)cc1	nt	15%	nt	nt	nt	nt
O=C(c1ccco1)N(CCC(c1ccccc1)c1ccco1)Cc1ccco1 (stereo not drawn)	22µM*	18µM*	?	28µM*	?	?
O=C(Nc1cc(F)ccc1F)N1CC(c2nnc(-c3ccncc3)o2)C2(CCOCC2)C1 (stereo not drawn)	nt	0%	nt	nt	nt	nt
Cc1cccc(C)c1NC(=O)C1c2cccc[n+]2CC(=O)N1Cc1ccc2c(c1)OCO2 (stereo not drawn)	-16%	?	29%	-4%	8.9µM*	-8%
CCc1cccc(C)c1-n1nnnc1C1(Nc2ccc3c(c2)OCCO3)CCCC1	nt	10%	nt	nt	nt	nt
CC(C)(C)C(=O)Nc1sc2c(c1C(=O)Nc1ccccn1)CCCC2	45µM*	0%	12%	6%	-9%	14%
Cc1cc(F)ccc1S(=O)(=O)Nc1cc2c(C(=O)O)c(C)oc2c2ccccc12	?	?	-11%	-18%	-40%[59 µM]	nt
CCOc1ccc(C2NC(=O)c3sc(=S)n(-c4ccccc4)c3N2)cc1 (stereo not drawn)	-28%	?	20%	?	32µM*	?
O=C(CSc1ccc2nnc(-c3ccncc3)n2n1)NCc1ccco1	-12%	?	59%	1%	-5%	-28%
O=S(=O)(Nc1cccc2c1CCCC2)c1ccc(F)c(F)c1	nt	-17%	nt	nt	nt	nt
COc1ccc(/C=N/Nc2nc(-c3ccc(C)cc3)c(NC(C)=O)s2)cc1	56µM*	?	?	?	10µM*	8%
Cc1cc(C)nc(NS(=O)(=O)c2ccc(NS(=O)(=O)c3ccc(C#N)cc3)cc2)n1	5%	1%	12%	-18%	?	5%
CCOC(=O)/C=C1\Nc2ccccc2OC1=O	-10%	?	31%	?	11%[59 µM]	50µM*
O=C(NNC(=S)Nc1ccccc1)c1cccc(Br)c1	-19%	14%	3%	8%	50µM*	14%
CCN1CCN(C(=O)c2ccc3c(c2)n(Cc2cccc(F)c2)c(=O)c2ccnn23)CC1	nt	6%	nt	nt	nt	nt
CC(=O)CSc1ncnc2nc[nH]c12	-24%	?	18%	-29%	-3%[59 µM]	0%
Cc1ccc2nc3n(c2c1)[C@@H](CNCc1cccnc1)COC3	nt	41%[176 µM]	nt	nt	nt	nt
COc1cccc(NC(=O)C2CC(=O)N=C(N)S2)c1 (stereo not drawn)	5%[11.4 µM]	0%	-12%	13%	-3%[59 µM]	24%
NC(=O)c1nsc(C(=O)N(Cc2ccco2)C(C(=O)NCc2ccc(F)cc2)c2ccc(O)cc2)c1N (stereo not drawn)	-18%	-12%	4%	-21%	9%[59 µM]	-1%
CC(=O)Nc1ccc(NC(=O)c2nccnc2-c2nc3ccccc3s2)cc1Cl	nt	-21%	nt	nt	nt	nt
